# In PubChem BioAssay AID1347426 (Functional Genomics Laboratory (NCATS/FGL), 2020):
# About 1,400 (4.5%) of roughly 31,000 sequences were called active. This is one part of a sample in which actives are shown more often than they occur. A number with no mark means an inactive call.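 The calls were made as follows: active = median seed-adjusted z-score above 1 or below -1; inactive = the rest.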
# Experiment: Novel Modifiers of Survival Motor Neuron (SMN) Protein: Gene Identification via Genome-wide siRNA Screen;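 also: luminescence tracks full-length SMN protein made from the SMN2 reporter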
# Details: HEK293T SMN2-luciferase reporter, siRNA knockdown, 72 h; actives lie on both sides
# In short: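 Each of three siRNAs per gene is reverse-transfected (1 pmol) into reporter HEK293T cells whose luciferase output tracks SMN protein level. After 72 h culture, ONE-Glo luminescence is control-normalized, log10-transformed and MAD-standardized; Common Seed Analysis deprioritizes seed-driven hits.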
row,Sequence,median seed-adjusted z-score
1,CGAGCAAUUUAGAGACUUATT against PCDHGA3,0.27
2,GGAUCGGUAUGUAGCAAUATT against HTR2C,-0.115
3,CGGACAUUCGUGCAAAGAATT against PRPF6,-1.06 (active)
4,CCUCAGCUUUUACAGCAAATT against RAD23A,-1.13 (active)
5,GCGACCCUGUUAUUCUGUATT against TM9SF1,0.14
6,CGACUACUACUACCCUGAUTT against CCR8,-0.206
7,GAAUUGUUUUAGCUAACGATT against PGM2,0.355
8,GGGAGUCUUUCUUCGGGAATT against ABCG1,-0.609
9,AGAGUGACCUGAUUGAGCATT against CSNK2B,-1.62 (active)
10,GCGAUGCCUAUAAAACCUATT against TRYX3,2.3 (active)
11,CAACGACAGAACUAACAGATT against SENP6,-1.03 (active)
12,CUAUGACGACUUAUCCAAATT against ATP5A1,-0.974
13,ACAUGUGGGUGACGGUUUUTT against SRM,0
14,GUCAAAGAGUGACAACUUUTT against CALB2,0
15,CUCUACCAACAAUCACAAATT against NPTN,0.133
16,GGAGGUCACUUGUGAAUCATT against GLS2,-0.793
17,GAAACCUGCUGAUCUACGATT against CREB3L2,-0.192
18,GGAUGCAGAACGACGUGAATT against SLC25A10,-0.571
19,GGAAGAAUUUCAGUCAGAATT against ZNF436,0.00767
20,GCAUUUCACCAUUCAAACATT against PCSK9,0.146
21,AGAUCGACCAGAACGUGGATT against APOA4,0.195
22,CGCUGUUCAAUGAACUAUATT against GBA2,0.143

row,Sequence,median seed-adjusted z-score
1,CAGUGUCCAUGUACCUCUUTT against SLC37A4,-0.00202
2,GAUCAACUGUGGAAAUAUUTT against KISS1R,-0.299
3,GCACUUUACCAUUAGACAATT against LDB2,-0.0847
4,CCAAAGCUCUCAUCGGAGATT against GNS,0
5,GCACGAUUACUACUACCGATT against PNPLA1,0.00692
6,UUACAUUGAUUACACUGGATT against RBM24,0.0471
7,GGGAUAUUUUCUACGCUUUTT against DNAH5,-0.45
8,GCUGAUGACUGUCGUUAUATT against TBX3,0
9,CCAGGACUUUGUUACUGCATT against TIGD6,-0.443
10,ACCGAGACCUCAAACCUGATT against PSKH1,-2.03 (active)
11,UCUUCUCCCUGAUAAAGUATT against SLC6A13,0.267
12,CAGCAGUUAUGGACCAGUUTT against AMD1,-0.211
13,GGAAAACUGCGGCUGCAAATT against AP1S1,-1.04 (active)
14,CCUCCUCUGCUUAUCGUAUTT against GLT8D1,1.22 (active)
15,GCAAACAAGUGAUAGUGAUTT against RBM11,-0.0341
16,GUUAAUCACAUACACCAAATT against GPR22,0.705
17,GCUUUGCUCUGUACCCUGATT against CTSK,0.0972
18,GGAGAUCUCUCGUCUCAAUTT against KCNH4,-0.769
19,CAGAAUAUAUGACAGGAAATT against YY1,1.94 (active)
20,CAAUCGUCAUAAUGUCUAUTT against A2M,-1.96 (active)
21,GUUCCUCACUUAUCGCUAUTT against ADAMTSL3,-0.0419
22,CAAGCCUGAUUUCCACCUATT against DTD1,-1.58 (active)

row,Sequence,median seed-adjusted z-score
1,GGAACAUCAUUCUACCCAATT against KIF15,-0.873
2,CUCUCUCUCUACGAACAUUTT against TCF7,-0.338
3,CCUCUAGAAGGAUCUAAUATT against MMP19,0.43
4,GACCUGCCGUGAUAUCGUUTT against PSMA3,-0.81
5,CUCUGGAUUUUGAUAGUUUTT against PPARGC1A,-0.0953
6,GAGUCACAAUUGAUCCGGATT against TOP2A,-0.187
7,GGAAGUUCGCAGAAAAGUATT against PDIA5,0.989
8,GAAAUUUGCGUGUGGAGUATT against TP53,0.214
9,AGGGAGCAAAUGAACCUGATT against VIP,1.52 (active)
10,GCUUUAUAAGUGUAGCGAATT against ZNF749,0.911
11,GGUUGACAGUGUGCCUAAATT against NRIP1,0.789
12,GCUGAUGCAUUGCUCAUUATT against CCT6A,-0.286
13,CUACAAGCAUCGAUAGUAATT against EIF4G3,-0.0562
14,GGUAUGGAUUGAUGCCGCATT against SLC6A2,0
15,CCUCGAGACUAUACGGUUATT against MED26,-1.86 (active)
16,GGUCCAUGGUGGAAGACGATT against MAL,0.0733
17,CCACGAUGUGGGAUAAUAATT against GALNAC4S-6ST,0.218
18,GGUUACAAGUGUAUAACAATT against CD59,0.79
19,ACCGCACGAUGUUCAACUUTT against DNAJC30,0.329
20,CCAUCCCACUGGUCACAUUTT against SLC7A8,-0.134
21,GCUGCGAGCUCGAAACUUUTT against SEC14L4,-0.714
22,AGCCUGUGAUGACUACAGATT against MGP,-0.0854

row,Sequence,median seed-adjusted z-score
1,CGUGUACAAGGCUCUAACATT against EPN3,0.184
2,GCAGAUCUCGCUACAGGGATT against SFRS2B,-0.272
3,CUUCCAAUGUUAAUGGACATT against VHLL,-0.0852
4,GGGAUGUAAUAACAGCAUUTT against GDE1,-0.256
5,GAAAUCUUCUUGAGUGUAATT against GPR141,-0.777
6,GGCAAUGCUUUACUAUGAATT against ABCG8,-0.0233
7,CGACAAUGCGGUCAACCUUTT against CD28,-0.993
8,GGAUGUAAGUUGUCCAAUATT against SUZ12,-1.65 (active)
9,CACAUUAAAGUGUAAAGAATT against PIP3-E,0.676
10,UCAGCUUCAGCUUAACUGATT against TUBA1B,0.0888
11,GCCUGAUUCUGAGUGAUGATT against SPTLC2,0
12,CUACACCUGUUUCAACAGATT against USPL1,-1.87 (active)
13,GCGUGUAAAUUCUACUGCATT against RB1,0.49
14,GAGUGAUAUGGAUAGUGAATT against TTC18,-1.15 (active)
15,GUCUCGCUGUGAUAGAUCATT against ELN,-0.149
16,GAAGGACAUGUACAAGAAATT against ITPKA,-0.136
17,GAUCCACCUGAGACAGAAATT against EGR2,-0.37
18,GAUCCACCUUAUACUCAUATT against EPS8,0
19,GGCUCGAGAUUUAUACGAUTT against HECTD1,-0.0588
20,GUAUAUCAGUUCCAGUUUATT against RANBP3,-0.211
21,GAGAAACCUUUAUUCGAUATT against GLULD1,-0.332
22,GGACAUCUGGGUGAAGUUUTT against SNRPF,-2.66 (active)

row,Sequence,median seed-adjusted z-score
1,CAAUCCUGUAUCUACCGUATT against OVCH1,0.0211
2,CUACUCAACAGACAUAAUATT against TRIP13,1 (active)
3,CAGUCUGCCGAAGAAGUAATT against CDC2L1,-1.14 (active)
4,CAACAGGUAUAACUACAUATT against CNDP2,0.43
5,CACCGUGUUUGACAACUAUTT against RAC2,-0.596
6,GCAAACCGGUUAAUCAAGATT against GGA2,-0.142
7,GAAAGACUUGUUUAUAUUATT against ADRB1,1.06 (active)
8,GCCGAGUCAGUAUCUAUGATT against STARD13,-0.0337
9,GGAUGCUUCUGAAUAGAAATT against BIRC7,-1.44 (active)
10,CUUCAGUGCUGAUCAGGUATT against NDUFA2,-0.694
11,GCCUAUCAAUUGUUCGGGATT against TTF1,1.76 (active)
12,AGAAGUUCAUGGUCGGAGATT against SULT1A1,-0.26
13,GAACCUCAGUUGAGUAUUUTT against RPE,0.616
14,GGAUCUUCCUUAUUACUCUTT against UBE4A,-0.285
15,AGCUCCAUCUCGACCACAATT against FMOD,-1.32 (active)
16,GGAUCAACCGCUGCUUGAATT against HELT,-0.192
17,CAUCUUUCCUAAAGAGUUUTT against POLR2D,-3.79 (active)
18,GGUGGUAUCUGUUUCCGUATT against PCAF,-0.00665
19,CCUACAAUGUGGUGCAUAUTT against DYRK4,-0.824
20,GAUAUGUAUUCAUACUAAUTT against SNX10,0.391
21,GUACAAUCGUUGACAAUGATT against PPEF1,-0.58
